According to PubChem BioAssay (NCI):
This is part of a sample that, as a whole, favours compounds with a hit. Of some 83,000 tested, about 20% had one in any assay.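 96-well plates, one dose, 48 hours. Percent growth reported; active if below 10.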 Values without a mark were called inactive. Activity calls are given as the source filed them.

Assays:
Assay in all cases: NCI-60 one-dose screen, 48 h (100 = growth as untreated, 0 = no growth, -100 = all killed)
Conditions in all cases: 10 µM unless noted
K-562 leukemia = tested on: K-562 leukemia
MALME-3M melanoma = tested on: MALME-3M melanoma
MDA-MB-231 breast = tested on: MDA-MB-231 breast
RXF 393 renal = tested on: RXF 393 renal
SF-268 CNS = tested on: SF-268 CNS
SF-295 CNS = tested on: SF-295 CNS
SF-539 CNS = tested on: SF-539 CNS
UACC-257 melanoma = tested on: UACC-257 melanoma
M14 melanoma = tested on: M14 melanoma
HCT-15 colon = tested on: HCT-15 colon
HT29 colon = tested on: HT29 colon
SNB-75 CNS = tested on: SNB-75 CNS
SNB-19 CNS = tested on: SNB-19 CNS
U251 CNS = tested on: U251 CNS
PC-3 prostate = tested on: PC-3 prostate
SK-MEL-5 melanoma = tested on: SK-MEL-5 melanoma
UACC-62 melanoma = tested on: UACC-62 melanoma
SK-MEL-28 melanoma = tested on: SK-MEL-28 melanoma
SK-MEL-2 melanoma = tested on: SK-MEL-2 melanoma

Structure (SMILES)	growth (K-562 leukemia)	growth (MALME-3M melanoma)	growth (MDA-MB-231 breast)	growth (RXF 393 renal)	growth (SF-268 CNS)	growth (SF-295 CNS)	growth (SF-539 CNS)	growth (UACC-257 melanoma)	growth (M14 melanoma)	growth (HCT-15 colon)	growth (HT29 colon)	growth (SNB-75 CNS)	growth (SNB-19 CNS)	growth (U251 CNS)	growth (PC-3 prostate)	growth (SK-MEL-5 melanoma)	growth (UACC-62 melanoma)	growth (SK-MEL-28 melanoma)	growth (SK-MEL-2 melanoma)
O=C(CN1CCOCC1)NNc1ncnc2ccccc12	0.401% (active)	-74.5% (active)	2.91% (active)	-39.7% (active)	97.4%	95.9%	82.1%	86.3%	55.2%	70.8%	92%	72.7%	102%	85.3%	78.3%	98.2%	83.1%	71.1%	96.3%
COc1ccc(/C=C2\SC(=Nc3cc(C)[nH]n3)NC2=O)cc1	101%	89.6%	95.4%	80.7%	95.8%	86.3%	95.8%	98.7%	98.1%	84.2%	107%	95.2%	90.8%	98.1%	81%	95.7%	90.6%	85%	121%
Clc1ccc2c(NCCCn3ccnc3)c3oc4ccccc4c3nc2c1	8.56% (active)	43.2%	36.7%	32.3%	45.3%	26.3%	27.4%	80.7%	61.7%	13.7%	19.4%	47.8%	57.1%	19.6%	47.9%	76%	66.1%	68.2%	84.9%
N#Cc1c(-c2ccc(F)cc2)nc2c(C#N)c(Nc3ccccc3)nn2c1N	99.5%	113%	109%	110%	95.3%	99.3%	97.3%	106%	109%	98.7%	102%	101%	96.3%	104%	96.7%	99.2%	99.8%	102%	105%
C#Cc1nc(C2=C(C)C(OC(=O)CCC(=O)O)CC2)cs1 (centres undefined)	104%	107%	104%	113%	99.9%	108%	100%	102%	103%	99.8%	125%	98.3%	104%	106%	102%	101%	95.3%	115%	114%
COc1cc(OC)c(S(=O)(=O)NNC(=O)c2ccncc2)cc1C(=O)/C=C/c1ccc(C)cc1	27.3%	95.5%	67.4%	82.9%	60.9%	107%	65.3%	99.6%	56.4%	85.3%	95.1%	73%	66.7%	68.1%	45.9%	94.2%	76.2%	104%	109%
C#Cc1nc(C2=C(C)C(O)CC2)cs1 (centres undefined)	114%	109%	112%	95.6%	108%	113%	108%	102%	101%	98.9%	118%	96.1%	104%	104%	97.7%	101%	94.2%	105%	117%
COC(=O)C(C)NS(=O)(=O)/N=C1\NC(=O)NC1=C(Cl)Cl (centres undefined)	104%	99%	106%	124%	98.2%	103%	95.7%	99.7%	94.7%	102%	115%	98.8%	100%	106%	92.9%	99.1%	91.9%	99.4%	110%
C=CCSc1ccc2c(c1)C(N1CCNCC1)=Nc1ccccc1O2	29.3% [8.25 µM]	86.6% [8.25 µM]	77.8% [8.25 µM]	63% [8.25 µM]	74.8% [8.25 µM]	85.1% [8.25 µM]	74.1% [8.25 µM]	83% [8.25 µM]	83.4% [8.25 µM]	85.3% [8.25 µM]	44.2% [8.25 µM]	79.8% [8.25 µM]	82.7% [8.25 µM]	61.3% [8.25 µM]	66.9% [8.25 µM]	85.5% [8.25 µM]	91.6% [8.25 µM]	80.3% [8.25 µM]	92.3% [8.25 µM]
N#Cc1nc(-c2ccccc2)oc1N1CCC(CO)C1 (centres undefined)	114%	94.3%	101%	100%	97.7%	105%	93.9%	105%	106%	104%	107%	89%	93.3%	105%	107%	106%	89.4%	103%	127%
NS(=O)(=O)c1cccc(Nc2nc(SCC(=O)c3ccc(Br)cc3)nc3ccccc23)c1	44.7%	54.7%	64.5%	24.5%	32.8%	17.4%	72%	96.1%	80.2%	67.4%	90.2%	10.9%	35.3%	59.7%	36.5%	58.7%	59.1%	84.4%	89.9%
Nc1nc(N)c2c(n1)NC(c1ccc(F)cc1)CC(c1ccc(Nc3nc(NCCO)nc(Nc4ccc(Cl)cc4)n3)cc1)=N2 (centres undefined)	0.513% (active)	-60.4% (active)	-75.8% (active)	-77.4% (active)	38.7%	9.06% (active)	-78.9% (active)	106%	-66.1% (active)	-48.3% (active)	-52.1% (active)	44.3%	8.01% (active)	-76.6% (active)	22.7%	-81% (active)	49.8%	-82.9% (active)	26.3%
CC(C)(C)Nc1nc2c(OCCc3ccccc3)cccn2c1-c1ccc(O)cc1	17.4%	62.5%	79.6%	21.2%	91.3%	36%	72.9%	97.9%	63.1%	2.12% (active)	14.8%	124%	68.3%	53.1%	28.8%	50.6%	70.4%	66%	85.1%
COc1ccc(-c2nc3ccc(-c4nnc(SCC(=O)Nc5ccc(C(=O)/C=C/c6ccc(Cl)cc6)cc5)o4)cc3[nH]2)cc1OC	92.7%	95.1%	95.2%	106%	106%	98%	83.8%	112%	108%	97.1%	108%	106%	109%	100%	97.7%	97.6%	98%	105%	112%
CC(=O)Nc1cc(F)cc(-c2ccc3[nH]cc(-c4ccccc4)c3n2)c1	0.935% (active)	-14.3% (active)	-3.42% (active)	-11.8% (active)	41.3%	-42.9% (active)	-28.5% (active)	-29.3% (active)	-14.8% (active)	-60.8% (active)	-49.6% (active)	111%	12.9%	-2.16% (active)	20%	49%	-1.28% (active)	-67.5% (active)	-17.5% (active)
COc1cc(/C=C/C(=O)c2cc(OC)c(OC)c(OC)c2)ccc1OCc1ccc(F)cc1	11.7%	67.6%	46.8%	77.7%	58%	54.7%	9.22% (active)	79.8%	71%	16%	4.34% (active)	8.67% (active)	49.8%	33.8%	35%	58.7%	43.9%	81.1%	90%
